Screening data from PubChem BioAssay.
This is a sample that favours compounds with a hit; in the whole collection about 2.1% have one here.
PABP FP inh: PABP-poly(A) binding inhibition | inhibition, % at 35 µM | 1% of 290,000 active | P11940 | PABP-poly(A) RNA binding, fluorescence polarization | AID 2014;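 further: calls also rest on retests at 20 µM and on dose response follow-up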
CendR NRP1 mod: alters CendR peptide binding to human NRP-1. O14786. FAM-RPARPAR peptide binding to NRP-1, fluorescence polarization. inhibition, % at 25 µM. 0.85% of 360,000 active. AID 602438;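 active means inhibition or corrected inhibition above about 18%, plus a signal ratio from 0.5 to 1.5, limit read from the data, passing the limit was not always enough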
MLLE-PAM2 inh: blocks PAM2 peptide binding to the PABP1 MLLE domain | inhibition, % at 20 µM | GST-MLLE / FITC-PAM2 fluorescence polarization | P11940 | AID 588489 | 0.36% of 360,000 active; in the data active means inhibition above about 35%, passing the limit was not always enough
eIF4H FP inh: inhibitors of RNA binding by human eIF4H; eIF4H fluorescence polarization binding assay; 0.94% of 290,000 active; Q15056; inhibition, % at 35 µM;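 further: calls also rest on retests at 20 µM and on dose response follow-up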
Of the large screens only hits and unclear results are named; the others gave an inactive call. Unless noted, how the calls were made is not given here.

CC1CN(C(=S)c2cccc([N+](=O)[O-])c2)CC(C)O1 (stereo unspecified)	MLLE-PAM2 inh 39
CCCNC(=O)C1(C)CCN(Cc2cccc(OC(=O)c3ccccc3)c2)C1 (stereo unspecified)	none (no result: PABP FP inh, eIF4H FP inh)
COc1cc2cc(CN(Cc3nnnn3Cc3ccco3)C3CCCCC3)c(=O)[nH]c2cc1OC	PABP FP inh 64, eIF4H FP inh 61
C[C@H]1CCC[C@@]2(O[C@@H](CCO)C[C@H](O)[C@H]2O)O1	none (no result: PABP FP inh, eIF4H FP inh)
COc1ccc2c(c1)C(=O)c1ccccc1CO2	none
COC(=O)C(C)N1C(=O)S/C(=C\c2cc(C)n(-c3ccccn3)c2C)C1=O (stereo unspecified)	none
Cc1c(Br)cc(-c2nnco2)cc1Br	CendR NRP1 mod 21
CCC1(C)Cc2ccccc2/C(=C/C(=O)N2CCCCC2)N1 (stereo unspecified)	PABP FP inh 66
O=C(c1ccccc1)N1CCN(c2nc3ccc([N+](=O)[O-])cc3s2)CC1	none
CC(C)S(=O)(=O)C1=NSC2=NC(=O)/C(=C\c3ccc(-c4ccccc4)o3)C(=N)N21	eIF4H FP inh inconclusive
COc1ccc(CNC(=O)CSc2nc3ccc(C)cc3[nH]2)cc1	none
C=CC[C@@H](CC(=O)NCCO)C(=O)NC[C@H](OC(=O)[C@@H](CC=C)Cc1ccc(F)cc1)c1ccccc1	none (no result: PABP FP inh, eIF4H FP inh)
CC(=O)Nc1ccc(/C=C(\C#N)S(=O)(=O)c2ccc(C)cc2)cc1	none (no result: PABP FP inh, eIF4H FP inh)
NC(=O)COc1ccc(-n2cnnn2)cc1	eIF4H FP inh 92
CCc1nc(Nc2cc(OC)ccc2OC)c2oc3ccccc3c2n1	CendR NRP1 mod 25
C#CCOCCOCCOCCNc1nc(N2CCN(C(=O)[C@H]([C@@H](C)CC)n3cc([C@@H](N)CC(C)C)nn3)CC2)nc(N2CCN(C(=O)[C@H](CCCCN)n3cc([C@@H](N)CC(C)C)nn3)CC2)n1	PABP FP inh 49, eIF4H FP inh 55 (no result: CendR NRP1 mod, MLLE-PAM2 inh)
COc1ccccc1CN1CCNC(=O)C1CC(=O)NC1CCCCCC1 (stereo unspecified)	CendR NRP1 mod 26
Cc1ccc(C(=O)N2CCN(S(=O)(=O)c3ccccc3[N+](=O)[O-])CC2)o1	eIF4H FP inh 51
CCOC(=O)c1ccc2c(c1)C1C=CCC1C(C(=O)O)N2 (stereo unspecified)	PABP FP inh 82.2, eIF4H FP inh 91.8 (no result: CendR NRP1 mod, MLLE-PAM2 inh)
C[C@@H]1CCCCO[C@H](CN(C)C(=O)Nc2ccccc2)[C@@H](C)CN([C@H](C)CO)C(=O)c2cc(NS(=O)(=O)c3cn(C)cn3)ccc2O1	none (no result: PABP FP inh, eIF4H FP inh)
Cc1ccc(C(=O)N2CCN(c3ccc(C(F)(F)F)cn3)CC2)c(C)c1	CendR NRP1 mod 38
Nc1cccc2c1C(=O)N(c1ccccc1)C2=O	MLLE-PAM2 inh 48 (no result: PABP FP inh, eIF4H FP inh)
CC(C)CNC1=CC(=O)CC(c2ccco2)C1 (stereo unspecified)	PABP FP inh 92, eIF4H FP inh 108
COc1ccc(C(C(=O)NC2CCCCC2)N(C(=O)c2ccco2)c2ccccc2OC)cc1 (stereo unspecified)	none
O=C(NC1CCCCC1)c1nn2c(C(F)(F)F)cc(-c3ccco3)nc2c1Br	none
O=C(O)c1cnn2c(C(F)(F)F)cc(-c3ccco3)nc12	PABP FP inh 35, eIF4H FP inh 78
Cc1sc2ncn(CC(=O)N3CCN(c4ccccn4)CC3)c(=O)c2c1S(=O)(=O)N1CCCCC1	CendR NRP1 mod 31
COc1ccc(/C=N/Nc2ccccn2)c(OC)c1OC	PABP FP inh 61, eIF4H FP inh 1.9
Cc1cc(-c2ccc(S(=O)(=O)NCc3ccc(Cl)cc3)cc2)on1	CendR NRP1 mod 28 (no result: PABP FP inh, eIF4H FP inh)
N#C/C(=C\c1ccccc1)C(=O)OCC(=O)N1CCCC1	CendR NRP1 mod 23.7
CCCc1cc(=O)oc2cc(C)c(CN3CCCC3)c(O)c12	PABP FP inh 99, eIF4H FP inh 80
CCOC(=O)Cn1c(=O)c(F)cn(Cc2ccc(OC)c([N+](=O)[O-])c2)c1=O	none
COc1ccc(OC)c(S(=O)(=O)N(C)CC(=O)N2CCN(c3cccc(Cl)c3)CC2)c1	CendR NRP1 mod 19
CC1CCc2[nH]c3ccc(C(=O)NCCCOC(C)C)cc3c2C1 (stereo unspecified)	CendR NRP1 mod 35
CCOc1ccc2[nH]c(=O)c(CN(Cc3ccco3)Cc3nnnn3Cc3ccccc3)cc2c1	none
Cc1noc(C)c1NC(=O)Nc1ccc2c(c1)C(=O)N([C@H](C)CO)C[C@@H](C)[C@@H](CN(C)S(=O)(=O)c1cn(C)cn1)OCCCC[C@H](C)O2	none (no result: PABP FP inh, eIF4H FP inh)
CCC(=O)N1CCN(c2ccccc2NC(=S)NC(=O)c2cccc([N+](=O)[O-])c2)CC1	none
Cc1ccc(-c2nnc(Nc3ccc4c(c3)OCO4)c3ccccc23)cc1S(=O)(=O)NC(C)C	CendR NRP1 mod 28
CCCCCCn1c(CN2CCN(CCO)CC2)nc2c1c(=O)n(C)c(=O)n2C	PABP FP inh active
Cc1cc(C)cc(-n2cccc2/C=C2/C(=N)N3C(=NC2=O)SN=C3S(C)(=O)=O)c1	PABP FP inh 79, eIF4H FP inh 29
O=C(/C=C/c1ccco1)Oc1ccc(C(=S)N2CCOCC2)cc1	PABP FP inh active, eIF4H FP inh 97.4
CN(c1ccccc1)S(=O)(=O)c1cccc(C(=O)NC2CCCCC2)c1	MLLE-PAM2 inh 84.7 (no result: PABP FP inh, eIF4H FP inh)
Cc1cccc(C(=O)OC(C)C(=O)Nc2ccc(S(=O)(=O)N3CCCC3)cc2)c1O (stereo unspecified)	none (no result: PABP FP inh, eIF4H FP inh)
O=Cc1cccc(OC(=O)/C=C/c2ccco2)c1	PABP FP inh 70.5, eIF4H FP inh 89.4
Cc1cc(SCNC(=O)c2ccccc2)nc(C(C)C)n1	MLLE-PAM2 inh 41.2
Brc1ccc([C@H]2C=C[C@H]3CCCN4CC[C@H]2[C@@H]3[C@]42CO2)cc1	none (no result: PABP FP inh, MLLE-PAM2 inh, eIF4H FP inh)
Cc1ccc(Nc2c([N+](=O)[O-])ccc3c2=NC2(CCCCC2)N=3)cc1	MLLE-PAM2 inh 39
COc1ccc(CCNC(=O)Nc2nc(C(N)CCc3ccccc3)cs2)cc1OC (stereo unspecified)	none (no result: PABP FP inh, eIF4H FP inh)
Clc1ccc(CSc2nnc(CNc3cccc(Cl)c3)o2)cc1	PABP FP inh 5.5, eIF4H FP inh 63
Cc1csc(=O)n1CCC(=O)OCC(=O)NCc1ccc(Cl)cc1Cl	none (no result: PABP FP inh, eIF4H FP inh)
O=C(/C=C/c1ccco1)OCc1nnc(-c2ccccc2)o1	none
CCCCC#Cc1cncc(C(=O)N/N=C/c2cccc(OC)c2)c1	CendR NRP1 mod 38
Cn1c(=NC(=O)CS(=O)(=O)c2ccccc2)sc2ccccc21	none (no result: PABP FP inh, eIF4H FP inh)
NC(=O)C1CCCN1 (stereo unspecified)	CendR NRP1 mod 22
